Records with an inconclusive call do not appear. Calls of active or inactive are those of the source. Calls come from the whole dose curve; as a rule, active = well fitted activation curve with a large enough effect; inconclusive = small, poorly fitted or top-dose-only effect; inactive = no such curve, though single readings can be large or run the other way.

This experiment is described as follows: qHTS for Activators of Parkin Expression: LOPAC Validation Assay (FLuc Reporter) (AID 720573). Particulars: Cell line, PRKN promoter firefly luciferase reporter, vehicle wells = 0, positive control = 100%; series mostly up to 46.1 µM; activation: at the top concentration. The text has this: Parkin is an E3 ubiquitin ligase localized in the cytosol of cells expressed in many tissues, including brain, skeletal muscle, heart and liver tissues. One hour after stress induction by mitochondrial uncouplers (which mimic mitochondria damage by decreasing the mitochondrial inner membrane electrochemical gradient that is used to produce ATP), Parkin translocates from the cytosol to mitochondria in many cultured cell types, including neurons and HeLa cells. Administration of other mitochondrial poisons, such as Paraquat and azide in cells lacking mitochondrial DNA (mtDNA), induces Parkin translocation to mitochondria. […] It was proposed that Parkin (together with Pink1) mediates a mitochondrial quality control pathway to maintain organelle population fidelity by removing damaged mitochondria. Understanding the normal physiologic role of Parkin (and Pink1) may uncover novel treatment strategies for sporadic Parkinson's disease patients with mutation in these genes.
A cell based qHTS in 1536 well format was developed assess modulation of Parkin expression using a neuronal cell line that stably expresses a stably expresses a luminescent coincidence reporter (FLuc and NLuc reporters) behind the Parkin promoter. The LOPAC library is used to validate the assay for quantitative high-throughput screening. The data herein reports the signal from the FLuc reporter. An increase in this signal = activation of Parkin expression. For this assay , a positive control normalized signal increase corresponding to a high quality qHTS curve class in both luminescent channels is the desired outcome for this assay.
NIH Chemical Genomics Center [NCGC]
NIH Molecular Libraries Probe Centers Network [MLPCN]
Assay Submitter (PI): Richard Youle, National Institute of Neurological Disorders and Strokes (NINDS), NIH
[1] Narendra, D., et al., Parkin is recruited selectively to impaired mitochondria and promotes their autophagy. J Cell Biol, 2008. 183(5): p. 795-803.
[2] Suen, D.F., et al., Parkin overexpression selects against a deleterious mtDNA mutation in heteroplasmic cybrid cells. Proc Natl Acad Sci U S A, 2010. […] 11835-40.
[3] Cheng K, Inglese J. A coincedence reporter-gene system for high-throughput screening. Nat Methods. 2012: 9(10);937
Five microliters (1,500 cells/well) of the Parkin coincidence reporter cells were seeded to 1536 well assay plates (Greiner Catalog # 789173-F) and incubated at 37 C, 5% CO2 for 24 hours. Compounds (23 nL) were pinned using the Kalypsys robotic system equipped with 1536 pin head adaptor in 7-point dose response. The assay plates were incubated for additional 24 hr at 37 C, 5% CO2 followed by a volume reduction in each well to 2 uL using an automated plate washer/aspirator. Following the volume reduction,2 uL of FLuc detection reagent and plates were incubated for 10 minutes at room temperature. The FLuc luminescence signal was obtained using the PerkinElmer ViewLux plate imager and then 2 uL of NanoLuc detection reagent was added to the plates. After another 10 minute incubation, NanoLuc signal was obtained using the PerkinElmer ViewLux plate imager as before. Data from each channel was normalized to DMSO (neutral control) and the positive control compounds (100%).
With `N=c1nc(N2CCCCC2)cc(N)n1O`, the “activation” value is -4.65% (inactive).

For the compound `CN1CCN(CCCN2c3ccccc3Sc3ccc(C(F)(F)F)cc32)CC1`, the “activation” value is -15.8% (inactive).

On to `NCCCC(N)(C(=O)O)C(F)F` (stereo not given), for which the “activation” value is 7.52% (inactive).

With `Cc1ccc(N(CC2=NCCN2)c2cccc(O)c2)cc1`, the “activation” value was -8.78% (inactive).

Take `NC(=O)c1cnccn1`: the “activation” value is -1.45% (inactive).

In the case of `Cc1ccccc1C(OCCN(C)C)c1ccccc1` (stereo not given), the “activation” value was -10.2% (inactive).

For `CCN(CC)CCCC(C)Nc1ccnc2cc(Cl)ccc12` (stereo not given), the “activation” value is -8.36% (inactive).

As to `NC(N)=NC(=O)c1nc(Cl)c(N)nc1N`, the “activation” value is -6.98% (inactive).

For `Cc1cccc(-c2[nH]c(C(C)(C)C)nc2-c2ccc3nccnc3c2)n1`, the “activation” value was -14.3% (inactive).

Turning to `Clc1cccc(Cl)c1NC1=NCCN1`, the “activation” value was 6.69% (inactive).

Take `CCCCNc1cc(C(=O)O)cc(S(N)(=O)=O)c1Oc1ccccc1`: the “activation” value is -11.2% (inactive).

Consider `CCC(C)N(C)C(=O)c1cc2ccccc2c(-c2ccccc2Cl)n1` (stereo not given), for which the “activation” value was -3.77% (inactive).

Turning to `NS(=O)(=O)c1cc2c(cc1Cl)NC=NS2(=O)=O`, the “activation” value was -1.34% (inactive).

For `NNCCc1ccccc1`, the “activation” value is 19.5% (inactive).

For the compound `CC(C)C[C@H](NC(=O)[C@@H](O)[C@H](N)Cc1ccccc1)C(=O)O`, the “activation” value is -11.4% (inactive).

Consider `C1COC(NC(C2CC2)C2CC2)=N1`, for which the “activation” value is -11.7% (inactive).

Regarding `OC(CN1CCC(Cc2ccc(F)cc2)CC1)c1ccc(Cl)cc1` (stereo not given), the “activation” value was -10.8% (inactive).

For `Cc1cn[nH]c1`, the “activation” value is -2.18% (inactive).

Take `O=NN(CCCl)C(=O)NCCCl`: the “activation” value is 4.97% (inactive).

As to `Cc1[nH]c(=O)c(C#N)cc1-c1ccncc1`, the “activation” value is 6.04% (inactive).

Regarding `O=c1[nH]cnc2[nH]ncc12`, the “activation” value was -6.67% (inactive).

Turning to `O=C(O)COCCN1CCN(C(c2ccccc2)c2ccc(Cl)cc2)CC1` (stereo not given), the “activation” value is -16.5% (inactive).

Turning to `c1ccc([C@H]2CN3CCSC3=N2)cc1`, the “activation” value was -1.04% (inactive).

On to `O=C1CCc2cc(OCCCCc3nnnn3C3CCCCC3)ccc2N1`, for which the “activation” value is -1.71% (inactive).

As to `CC(C)NCC(O)COc1ccc(COCCOC(C)C)cc1` (stereo not given), the “activation” value was -0.622% (inactive).

On to `Cn1cnc([N+](=O)[O-])c1Sc1ncnc2nc[nH]c12`, for which the “activation” value is -15.4% (inactive).

For `Cc1[nH]c(=O)c(C#N)cc1-c1ccc2nccn2c1`, the “activation” value is -1.21% (inactive).

Consider `Cc1cnc(NC(=O)C2=C(O)c3ccccc3S(=O)(=O)N2C)s1`, for which the “activation” value is 9.42% (inactive).

As to `CCOC(=O)N1CCC(=C2c3ccc(Cl)cc3CCc3cccnc32)CC1`, the “activation” value is -27.9% (inactive).

In the case of `OC(CCN1CCCCC1)(c1ccccc1)C1CC2C=CC1C2` (stereo not given), the “activation” value is -5.16% (inactive).

On to `CC(C)(Sc1ccc(CCN(CCCCC2CCCCC2)C(=O)NC2CCCCC2)cc1)C(=O)O`, for which the “activation” value is 1.05% (inactive).

As for `CC(=O)Oc1ccccc1C(=O)O`, the “activation” value is -5.29% (inactive).

In the case of `Nc1ccc(S(=O)(=O)Nc2ccnn2-c2ccccc2)cc1`, the “activation” value is -2.84% (inactive).

In the case of `O=C1CCC(N2C(=O)c3ccccc3C2=O)C(=O)N1` (stereo not given), the “activation” value was -3.35% (inactive).

Take `CCOC(=O)C1=C[C@]2(CC)CCCN3CCc4c(n1c1ccccc41)[C@@H]32`: the “activation” value is -8.75% (inactive).

With `CCn1cc(C(=O)O)c(=O)c2cc(F)c(N3CCNC(C)C3)c(F)c21` (stereo not given), the “activation” value was -6.83% (inactive).

For `O=c1n(CCCN2CCN(c3cccc(Cl)c3)CC2)nc2ccccn12`, the “activation” value is -8.76% (inactive).

Regarding `CC(C)(C)NCC(O)c1ccc(O)c(CO)c1` (stereo not given), the call was inactive.

For the compound `CNC[C@H](O)c1cccc(O)c1`, the “activation” value is -1.45% (inactive).

`C[C@]12CCC(=O)C=C1CC[C@@H]1[C@@H]2[C@@H](O)C[C@@]2(C)[C@H]1CC[C@]2(O)C(=O)CO`: the “activation” value was 3.75% (inactive).

The values are drawn from PubChem BioAssay (NCATS).
